Test results taken from PubChem BioAssay (Tox21).
Records with an inconclusive call do not appear. Where a call stands in place of a potency, no number is given. The source made the active and inactive calls. Calls follow the shape of the dose curve; as a rule, active = well fitted cell-killing curve with a large enough effect in the repeat runs; inconclusive = weak or mixed curves, or effect the other way; inactive = flat fitted curve, though single readings scatter.

test: Nuclear factor erythroid 2-related factor 2/antioxidant responsive element (Nrf2/ARE) small molecule agonists: qHTS cell viability counter screen in human keratinocytes (AID 1919968); conditions: KeratinoSens HaCaT ARE cells viability, CellTiter-Fluor, 24 h; series mostly up to 92.4 µM; also: nearly all actives have a fitted effect of over 55% in size
Source text: U.S. Tox21 Program National Center for Advancing Translational Sciences [NCATS] Division of Preclinical Innovation [DPI] U.S. Environmental Protection Agency [EPA] National Institutes of Environmental Health Sciences [NIEHS] National Toxicology Program [NTP] U.S. Food and Drug Administration [FDA] Tox21 Assay Overview: Oxidative stress has been implicated in the pathogenesis of a variety of diseases ranging from cancer to neurodegeneration. The antioxidant response element (ARE) signaling pathway plays an important role in the amelioration of oxidative stress. The KeratinoSens (Givaudan, Switzerland) is an in vitro test method which quantifies luciferase induction as a measure of activation of Keap1-Nrf2-antioxidationt/electrophile response element (ARE) dependant pathway in HaCaT human keratinocytes stably transfected with a selectable plasmid. The KeratinoSens assay is a cell-based assay with a reporter cell line to detect potential skin sensitizers by their ability to induce the Nrf2/ARE-response. The activation of the report gene under culture conditions can be detected by ONE-Glo Luciferase Assay System (Promega, Madison, WI). This cell line has been used to screen the Tox21 10K compound library to identify agonists that induce oxidative stress. The cytotoxicity of the Tox21 compound library against the KS-ARE cell line was tested in parallel by measuring the cell viability using CellTiter- Fluor assay system (Promega, Madison, WI) in the same wells.
Tox21 Assay Protocol Summary: HaCaT derived cell line KeratinoSens were dispensed at 1,500 cells/5uL/well in 1536-well white wall/solid bottom plates using a Multidrop Combi (ThermoFisher Scientific, Waltham, MA) dispenser. After the assay plates were incubated at 37 C/5% CO2 for 5 h, 23 nL of compounds dissolved in DMSO, positive controls or DMSO only was transferred to the assay plate by a pintool workstation (Kalypsys, San Diego, CA). The plates were incubated at 37 C/5% CO2 for 23 h, followed by addition of 1uL/well of CellTiter-Fluor reagent into the assay plates using a Flying Reagent Dispenser (Aurora Discovery, San Diego, CA) for cell viability readout that measures cytotoxicity. After 1 h incubation at 37 C/5% CO2 the fluorescence intensity was measured using a ViewLux (PerkinElmer, Shelton, CT) plate reader.
Potency is read from the fitted curve at half-maximal effect.

| SMILES | Potency |
| --- | --- |
| O=NN1CCN(N=O)CC1 | inactive |
| CNC(=O)N(C)c1nc2ccccc2s1 | inactive |
| CCC(OC(C)=O)C(CC(C)NC)(c1ccccc1)c1ccccc1 (stereo not given) | 54.9 µM (active) |
| CC(Cc1ccccc1)NCCn1cnc2c1c(=O)n(C)c(=O)n2C (stereo not given) | inactive |
| CCOP(=S)(OCC)SCSCC | inactive |
| CN(C)C1CSSSC1 | inactive |
| CCC1(CC)C(=O)N=C(O)NC1=O | inactive |
| O=C(CBr)Nc1ccc(Cl)cc1C(=O)c1ccccc1F | inactive |
| CCOC(=O)COc1cc(-c2nn(C)c(OC(F)F)c2Cl)c(F)cc1Cl | inactive |
| CCNP(=S)(OC)O/C(C)=C/C(=O)OC(C)C (stereo not given) | inactive |
| CCCN(CCC)c1c([N+](=O)[O-])cc(S(C)(=O)=O)cc1[N+](=O)[O-] | inactive |
| CC(C)(C)c1ccc(OP(=O)(Oc2ccccc2)Oc2ccccc2)cc1 | inactive |
| C=CC(=O)OCC | inactive |
| COc1cccc2c1C(=O)c1c(O)c3c(c(O)c1C2=O)C[C@@](O)(C(=O)CO)CC3OC1CC(N2CCOC(OC)C2)C(O)C(C)O1 (stereo not given in full) | 7.5 µM (active) |
| CN1C[C@@H](NS(=O)(=O)N(C)C)C[C@@H]2c3cccc4c3c(cn4C)C[C@H]21 | inactive |
| CCOP(=S)(OCC)OC(Cl)C(Cl)(Cl)Cl (stereo not given) | inactive |
| N#Cc1ccc(N(CC(N)=O)CC(F)(F)F)cc1C(F)(F)F | inactive |
| CCC(=O)c1ccc(Cl)cc1 | inactive |
| O=C(O)CC(Cl)C(=O)O (stereo not given) | inactive |
| S=C=Nc1ccccc1 | inactive |

| SMILES | Potency |
| --- | --- |
| O=[N+]([O-])c1cccc(CCl)c1 | inactive |
| CC(C)[N+](=O)[O-] | inactive |
| COC(=O)C(C)N(C(=O)c1ccco1)c1c(C)cccc1C (stereo not given) | inactive |
| CCOP(=O)(OCC)Oc1cc(C)nc(C(C)C)n1 | inactive |
| CCOC(=O)COc1ccc(Cl)cc1Cl | inactive |
| NC1CCC(CC2CCC(N)CC2)CC1 (stereo not given) | 23.9 µM (active) |
| CN(C)C(=O)Nc1cccc(OC(=O)NC(C)(C)C)c1 | inactive |
| COc1cc(CC(C)N)cc(OC)c1OC (stereo not given) | inactive |
| CC(=O)[O-].CC(=O)[O-].[Co+2] | inactive |
| CCCSP(=S)(OCC)Oc1ccc(Cl)cc1Cl (stereo not given) | inactive |
| CCC[CH2][Sn]([CH2]CCC)([O]C(C)=O)[O]C(C)=O | 0.219 µM (active) |
| O=C(O)C(F)(F)C(F)(F)C(F)(F)C(F)(F)C(F)(F)F | inactive |
| CCCCNP(N)(N)=S | inactive |
| C=CC(=O)OCCCCO | inactive |
| [O]=[Cd] | inactive |
| CCN(C(C)=O)c1cccc(-c2ccnc3c(C#N)cnn23)c1 | inactive |
| Cc1cc(C)c(C(=O)P(=O)(C(=O)c2c(C)cc(C)cc2C)c2ccccc2)c(C)c1 | inactive |
| CCOC(=O)CCN(SN(C)C(=O)Oc1cccc2c1OC(C)(C)C2)C(C)C | inactive |
| O=C(Oc1ccc(Br)cc1)N1CCN2CCC1CC2 | inactive |
| NNC(N)=O | inactive |
